Laboratory results as given in PubChem BioAssay.

assay: small-molecule microarray binders of probe aWnt5a, primary screen, biochemical, biotinylated probe, 635/667 nm fluorescence (AID 1113); settings: higher = more signal;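 note: score merges 667 nm fluorescence intensity with signal-to-noise per printed feature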

Structure (SMILES) | composite z-score
[N-]=[N+]=Nc1ccccc1C[C@@]1(C(=O)N2CCOCC2)N=C(c2ccc(OCCCO)cc2)O[C@@H]1c1ccccc1 | 0.291
[N-]=[N+]=Nc1ccccc1C[C@]1(C(=O)O)COC(c2ccc(OCCCO)cc2)=N1 | 0.0718
COCCOC(=O)N1C(=O)[C@@]2(c3cc(C#CC4=CCCCC4)ccc31)[C@H](c1ccccc1OCCO)N1[C@H](c3ccccc3)[C@H](c3ccccc3)OC(=O)[C@H]1[C@@H]2C(=O)N1CCN(c2ncccn2)CC1 | -0.206
O=C1O[C@@H](c2ccccc2)[C@@H](c2ccccc2)N2[C@@H](c3ccc(OCCO)cc3)[C@]3(C(=O)Nc4ccc(C#CC5=CCCCC5)cc43)[C@@H](C(=O)NC[C@H](O)c3ccccc3)[C@H]12 | -0.042
[N-]=[N+]=Nc1ccccc1C[C@]1(C(=O)NCCN2CCOCC2)COC(c2ccc(OCCCO)cc2)=N1 | -0.349
O=C1OCCC=C[C@H]2OC34C=CCN(Cn5nnc6ccccc65)C(=O)[C@H]3N(CCCO)C(=O)[C@@H]4C12 (stereo not given in full) | -0.112
CC(C)[Si](C#C[Si](C(C)C)(C(C)C)C(C)C)(O[C@H](c1ccccc1)c1cn(Cc2ccccc2)nn1)C(C)C | -0.0794
CC(C)N1C(=O)C[C@@](C(=O)O)(c2ccc([N+](=O)[O-])cc2)[C@H]1c1ccc(CO)cc1 | -0.118
C=CCC(OC(C)=O)[C@@H]1[C@@H](N(Cc2ccc(-c3ccccc3)cc2)C(=O)c2ccc(-c3ccccc3)cc2)c2cc(OCCCO)ccc2N1C(=O)c1ccc2ccccc2c1 (stereo not given in full) | -0.11
COc1ccc([Si](C)(C)[C@@H]2[C@@H](CCO)O[C@]3(C(=O)N(Cc4ccccc4)c4ccc(N5CCOC5=O)cc43)[C@H]2C)cc1 | 0.394
[N-]=[N+]=Nc1ccccc1C[C@]1(C(=O)NCC(O)CO)COC(c2ccc(OCCCO)cc2)=N1 (stereo not given in full) | -0.132
CN(C)CCCCCCNC(=O)[C@@H]1C[C@@H]2C(=O)N3CCC[C@H]3C(=O)N2[C@@H]1c1cccc(OCCO)c1 | 0.0566
CCOC(=O)C[C@H]1[C@H](OC(=O)c2cc3ccccc3oc2=O)[C@@H](NC(=O)c2ccccc2)c2cc(OCCCO)ccc2N1C(=O)c1ccccc1 | -0.0718
O=C1C2C=CC(C(O)c3cccc(O)c3)N(Nc3ccc([N+](=O)[O-])cc3)C2C(=O)N1c1ccccc1 (stereo not given) | -0.0462
C=CC[C@@]1(C(=O)NCCCOC)N=C(c2ccc(OCCCO)cc2)O[C@@H]1c1ccccc1 | 0.155
CCCCC(=C=CC[C@H](O)c1ccc(OCCO)cc1)CCO | -0.124
C=C(C(=O)CC[C@H](OC(=O)c1ccccc1-c1ccccc1C(=O)O)c1cccc(OCCO)c1)C(C)C | -0.184
COC(=O)[C@]1(CCS(=O)(=O)c2ccccc2)N=C(c2ccc(OCCCO)cc2)O[C@@H]1c1ccccc1N=[N+]=[N-] | 0.0655

Structure (SMILES) | composite z-score
C=C(/C(=C/C[C@H](OC(=O)c1ccncc1)c1ccc(CO)o1)c1cnc2ccccc2c1)C(C)C | 0.0474
CC[C@@H]1C=C(C(=O)O)[C@H](c2ccc(C#N)cc2)N1S(=O)(=O)c1ccc(C)cc1 | 0.0136
CCCCCCCCCCC(O)C1C=CC2C(=O)N(c3ccccc3)C(=O)C2N1Nc1ccc(C#N)cc1 (stereo not given) | 0.203
CC[C@@H]1C=C(C(=O)O)[C@H](c2ccccc2)N1S(=O)(=O)c1ccc(C)cc1 | -0.113
O=C1O[C@H](c2ccccc2)[C@H](c2ccccc2)N2[C@H]1[C@@H](C(=O)O)[C@]1(C(=O)Nc3ccc(C#CCCO)cc31)[C@H]2c1ccccc1OCCO | -0.139
O=C1C2C=CC(C(O)c3ccco3)N(Nc3ccccc3F)C2C(=O)N1c1ccccc1 (stereo not given) | 0.115
COc1ccc([Si](C)(C)[C@@H]2[C@@H](CCO)O[C@]3(C(=O)N(Cc4cccc(NC(=O)[C@H](C)O)c4)c4ccccc43)[C@H]2C)cc1 | 0.0998
CC(C)N1C(=O)C[C@@](C(=O)NC2CC2)(c2ccc([N+](=O)[O-])cc2)[C@H]1c1ccc(CO)cc1 | -0.0934
Oc1ccc2cc[n+](Cc3cc4c(cc3Br)OCO4)cc2c1 | -0.1
CCOC(=O)C[C@H]1[C@H](OC(=O)c2ccc(-c3ccccc3)cc2)[C@@H](NC(=O)CC(C)C)c2cc(OCCCO)ccc2N1C(=O)c1ccc2ccccc2n1 | -0.0678
CCCCC(CC)C(O)C1C=CC2C(=O)N(c3ccccc3)C(=O)C2N1Nc1ccccc1F (stereo not given) | 0.0768
CCOC(=O)C[C@H]1[C@H](OC(=O)c2ccccc2-c2ccccc2)[C@@H](NC(=O)c2ccc3ccccc3n2)c2cc(OCCCO)ccc2N1C(=O)Cc1ccc(OC)cc1 | -0.124
COCCCNC(=O)[C@@]1(CCC(=O)OC(C)(C)C)N=C(c2ccc(OCCCO)cc2)O[C@H]1c1ccccc1N=[N+]=[N-] | 0.302
OCCCC1=CC(c2ccc(CN3CCCC3)cc2)N(Cc2cc3c(cc2Br)OCO3)CC1 (stereo not given) | -0.0735
CCOC(=O)C[C@H]1[C@H](OC(=O)Cc2ccc3c(c2)OCO3)[C@@H](NC(=O)C2CCCCC2)c2cc(OCCCO)ccc2N1C(=O)c1ccccc1 | -0.1
COCC(=C=CC[C@H](O)c1ccccc1OCCO)C[C@H](O)c1ccccn1 | -0.18
[N-]=[N+]=NCc1ccccc1[C@@H]1OC(c2ccc(OCCCO)cc2)=N[C@]1(CCS(=O)(=O)c1ccccc1)C(=O)O | 0.0487
